# Assay results from PubChem BioAssay (Tox21).
# Several values for one entry are separate records, joined by “and”; a condition that tells them apart may be missing. Equal entries are not always repeated. Results filed as inconclusive are left out. A number with no mark means an inactive call. Activity calls are given as the source filed them. Calls come from the whole dose curve; as a rule, active = well fitted cell-killing curve with a large enough effect in the repeat runs; inconclusive = weak or mixed curves, or effect the other way; inactive = flat fitted curve, though single readings scatter.
# Experiment: qHTS assay to identify small molecule agonists of the estrogen receptor beta (ER-beta) signaling pathway - cell viability counter screen (AID 1259380); note: nearly all actives have a fitted effect of over 30% in size
# Details: ER-beta-bla HEK293T viability, CellTiter-Glo luminescence, 16 h; series mostly up to 92.4 µM; activity change, negative = cytotoxicity: at the top concentration
# Summary of the method: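 Same-well viability counter screen. Cells: ER-beta-UAS-bla HEK293T, plated 6 hr before compound, in 2% charcoal-stripped FBS. Compound exposure 16 hr, 37C; viability by CellTiter-Glo luminescence after 30 min at room temperature.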
# % is set by controls: 0 for no effect and ±100 for the full control effect; potency is the fitted concentration of half-maximal effect.
SMILES,Potency,"activity change, negative = cytotoxicity"
CCCCC(=O)O[C@]1(C(=O)CO)[C@@H](C)C[C@H]2[C@@H]3CCC4=CC(=O)C=C[C@]4(C)[C@@]3(F)[C@@H](O)C[C@@]21C,15.4 µM (active),–
COc1ccc(C(=O)c2cccc(O)c2)c(OC)c1,–,-0.98%
C=CCOC(=O)/C=C\C(=O)OCC=C,–,-4.41%
O=C(CS)OCCOC(=O)CS,30.6 µM (active),–
CCCCCCCCSCCO,–,2.38%
COCc1c(C(C)C)nc(C(C)C)c(/C=C/[C@@H](O)C[C@@H](O)CC(=O)O)c1-c1ccc(F)cc1,298 nM (active) and 1.08 µM (active),–
COCCOC(=O)C1=C(C)NC(C)=C(C(=O)OC/C=C/c2ccccc2)C1c1cccc([N+](=O)[O-])c1 (stereo unspecified),–,12.9% [at 42.5 µM]
O=C(CCCCCCC(=O)Nc1ccccc1)NO,2.66 µM (active),–
CCOC(=O)N1CCC(n2c(=O)[nH]c3cc(Cl)ccc32)CC1,–,3.18% [at 42.5 µM]
Nc1ccc(C(=O)OCCCOC(=O)c2ccc(N)cc2)cc1,17.2 µM (active),–
CCCCCCCCCCCC(=O)[O][Sn]([CH2]CCC)([CH2]CCC)[O]C(=O)CCCCCCCCCCC,–,-12.8% [at 42.5 µM]
C[C@]12CCC(=O)C=C1C=C[C@@H]1[C@@H]2CC[C@@]2(C)[C@H]1CC[C@@]21CCC(=O)O1,–,5.54% [at 42.5 µM]
N#C/C(=C1/SC[C@@H](c2ccc(Cl)cc2Cl)S1)n1ccnc1,–,-9.52% [at 42.5 µM]
NC(=O)Nc1ccc(Cl)c(Cl)c1,–,-18.7%
O=C(OCCOCCO)c1ccccc1Nc1cccc(C(F)(F)F)c1,–,-13.4% [at 42.5 µM]
CCOC(=O)[C@@H](C)Oc1ccc(Oc2nc3ccc(Cl)cc3o2)cc1,–,8.77%
CN(C)CCOC1=Cc2ccccc2Sc2ccc(Cl)cc21,26.6 µM (active),–
OC(CCCN1CCCCC1)(c1ccccc1)c1ccccc1,–,-3.65% [at 42.5 µM]
CCCOc1ccc(S(=O)(=O)N2CCN(CC)CC2)cc1-c1nc2c(CC)n(Cc3ccccn3)nc2c(=O)[nH]1,–,-13%
O=C(c1ccc(O)cc1)c1ccc(Cl)cc1,–,-4.16%
NC(=O)N(O)[C@@H]1C=C[C@H](Oc2cccc(Oc3ccc(F)cc3)c2)C1,–,4.96%
CNC(=S)NC,13.7 µM (active),–
COc1cc2c(N3CCN(C(=O)Nc4ccc(OC(C)C)cc4)CC3)ncnc2cc1OCCCN1CCCCC1,18.8 µM (active),–
CCCC1C(CC)=CC(CC)=CN1c1ccccc1 (stereo unspecified),–,7.79%
O=C(CCCN1CCC(O)(c2ccc(Br)cc2)CC1)c1ccc(F)cc1,23.7 µM (active),–
CCc1c2c(nc3ccc(OC(=O)N4CCC(N5CCCCC5)CC4)cc13)-c1cc3c(c(=O)n1C2)COC(=O)[C@]3(O)CC,–,6.87% [at 42.5 µM]
